Assay outcomes deposited in PubChem BioAssay by National Center for Advancing Translational Sciences (NCATS).
Shown are actives, neighbours in structure and some others; about 7% of the full set was active somewhere.
PI5P4Ka inh – qHTS for Inhibitors of phosphatidylinositol 5-phosphate 4-kinase (PI5P4K) | max response, % | 330,000 compounds, 1.2% hits | PI5P4Kalpha enzyme, ADP-Glo luminescence, 60 min; active compounds read low | AID 652105, 2013 | Phosphatidylinositol 5-phosphate 4-kinase type-2 alpha (Homo sapiens), P48426; active = max response of -50% or lower; inconclusive = between -30% and -50%; inactive = -30% or higher; also: value at the top dose of about 77 µM; % is scaled to controls: 0 for no effect and ±100 for the full control effect
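ADP-Glo luminescence end-point read after a 60 min room-temperature kinase reaction of PI5P4Kalpha plus substrate, initiated with ATP at 5 microM final. Buffer: 0.038 M HEPES pH 7.4, EGTA, 0.1% CHAPS, 5% DMSO.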
PLK1 PBD inh – qHTS for Inhibitors of PLK1-PDB (polo-like kinase 1 - polo-box domain): Primary Screen; Serine/threonine-protein kinase PLK1 (Homo sapiens), P53350; Plk1 PBD binding of FITC phosphopeptide, fluorescence polarization; Potency, µM, inactives show max response, negative = inhibition, actives largely listed as inhibitors; 360,000 compounds, 2.8% hits; AID 720504, 2013; also: potency is read from the fitted curve at half-maximal effect; series mostly up to about 57 µM; % is scaled to controls: 0 for no effect and ±100 for the full control effect; nearly all actives have a fitted effect of over 65% in size
BAZ2B inh – qHTS Assay for Inhibitors of BAZ2B. Bromodomain adjacent to zinc finger domain protein 2B (Homo sapiens), Q9UIF8. AlphaScreen BAZ2B-H3K14Ac peptide displacement. Potency, µM (doses to about 114 µM), for the others: top-dose activity change, negative = inhibition, actives largely listed as inhibitors. 360,000 compounds, 4.4% hits; also: potency is read from the fitted curve at half-maximal effect; % is scaled to controls: 0 for no effect and ±100 for the full control effect; nearly all actives have a fitted effect of over 60% in size
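In this displacement format the biotinylated H3(5-23) peptide acetylated at Lys14 serves as ligand at 50 nM, with BAZ2B at 50 nM in PBS pH 7.4 containing 0.01% Tween-20. Donor and acceptor beads are 10 ug/mL final.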
HP1b chromo inh – HTS for Inhibitors of HP1-beta Chromodomain Interactions with Methylated Histone Tails | Chromobox protein homolog 1 (Homo sapiens), P83916 | AlphaScreen HP1-beta / biotin-H3K9me3 peptide binding | Potency, µM (titrated, usually from 114 µM), without a hit: at the top dose activity change, negative = inhibition, usual class: inhibitors | 390,000 compounds, 0.56% hits; also: potency is read from the fitted curve at half-maximal effect; nearly all actives have a fitted effect of over 70% in size
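Compound inhibition of the preformed complex between 50 nM HP1-beta and 50 nM biotinylated H3K9me3 peptide was read by AlphaScreen. Buffer was PBS pH 7.4 with 0.01% Tween-20. Incubations ran 30 min at room temperature, with 10 ug/mL donor/acceptor beads.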
JMJD2A Tudor inh – qHTS Assay for Inhibitors of JMJD2A-Tudor Domain | Lysine-specific demethylase 4A (Homo sapiens), O75164 | AlphaScreen JMJD2A-Tudor / H3K4me3 peptide binding | Potency, µM (top dose mostly 114 µM), for the others: at the highest dose activity change, negative = inhibition, hits mostly inhibitors | 390,000 compounds, 4.4% hits; also: potency is read from the fitted curve at half-maximal effect; % is scaled to controls: 0 for no effect and ±100 for the full control effect; nearly all actives have a fitted effect of over 50% in size
GCN5L2 inh – qHTS Assay for Inhibitors of GCN5L2 | Histone acetyltransferase KAT2A (Homo sapiens), Q92830 | GCN5L2 HAT assay, ThioGlo1 CoA-SH fluorescence | Potency, µM (doses to about 58.9 µM), for the others: top-dose activity change, negative = inhibition, most hits filed as inhibitors | 390,000 compounds, 0.21% hits; also: potency is read from the fitted curve at half-maximal effect; % is scaled to controls: 0 for no effect and ±100 for the full control effect
Target sequence (Q92830 whole entry, looked up): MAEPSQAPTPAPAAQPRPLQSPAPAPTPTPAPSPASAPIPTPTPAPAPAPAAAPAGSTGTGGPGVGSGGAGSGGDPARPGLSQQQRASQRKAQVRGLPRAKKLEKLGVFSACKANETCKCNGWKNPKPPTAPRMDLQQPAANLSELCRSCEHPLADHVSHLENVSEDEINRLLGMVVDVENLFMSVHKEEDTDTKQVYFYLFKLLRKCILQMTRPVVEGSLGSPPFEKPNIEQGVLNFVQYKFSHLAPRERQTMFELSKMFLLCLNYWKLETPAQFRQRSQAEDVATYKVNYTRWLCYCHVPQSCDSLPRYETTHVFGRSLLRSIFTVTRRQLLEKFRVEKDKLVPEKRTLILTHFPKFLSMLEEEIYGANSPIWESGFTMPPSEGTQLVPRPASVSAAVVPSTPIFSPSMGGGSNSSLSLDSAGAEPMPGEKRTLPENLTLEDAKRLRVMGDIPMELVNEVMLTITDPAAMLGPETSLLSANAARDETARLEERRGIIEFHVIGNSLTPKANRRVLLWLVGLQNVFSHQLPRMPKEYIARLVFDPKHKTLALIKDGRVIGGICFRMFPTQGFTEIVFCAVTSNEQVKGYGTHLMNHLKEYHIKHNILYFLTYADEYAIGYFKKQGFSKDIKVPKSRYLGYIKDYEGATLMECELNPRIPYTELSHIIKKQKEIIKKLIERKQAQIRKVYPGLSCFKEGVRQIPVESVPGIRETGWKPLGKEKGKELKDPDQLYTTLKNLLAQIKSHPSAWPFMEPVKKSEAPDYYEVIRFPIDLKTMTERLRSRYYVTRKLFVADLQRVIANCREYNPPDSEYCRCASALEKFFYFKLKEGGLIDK
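GCN5L2 (20nM final) in 50mM HEPES, 0.1mM EDTA pH 7.5, 0.01% Tween-20 was preincubated 15 min at room temperature with compound, then given ThioGlo1 (50uM), H3(1-25) peptide (75uM) and acetyl-CoA (70uM); CoA-thiol fluorescence (Ex340/Em540) was read at 0 and 20 min.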
Numbers without * were called inactive; ? = inconclusive; · = not tested or not shown; [ ] = another dose, or the depositor's remark. Unless noted, calls follow the shape of the dose curve; as a rule, active = well fitted curve in the direction sought with a large enough effect; inconclusive = small, poorly fitted or top-dose-only effect, or another doubt; inactive = no such curve, though single readings can be large; an effect the other way counts as inactive or inconclusive.

SMILES	PI5P4Ka inh	PLK1 PBD inh	BAZ2B inh	HP1b chromo inh	JMJD2A Tudor inh	GCN5L2 inh
Cc1ccccc1C(=O)Nc1nnc2n1CCS2	·	·	?	9%[57 µM]	?	4%
O=C1Nc2cc(C(=O)NCCCN3CCOCC3)ccc2S/C1=C/c1cccc(Cl)c1	-51*	-4%	?	5%[57 µM]	-23%	-12%
O=C(c1ccccc1)N1N=C(c2ccco2)CC1c1cccs1 (configuration not stated)	?	21µM*	?	?	35µM*	-10%
CCOc1ccc(NC(=O)c2cnccn2)cc1	1	-1%	-1%	22%	17%	2%
C=CCN1CCc2c(cc(O)c(O)c2Cl)C(c2ccccc2)C1 (configuration not stated)	-19	-4%	?	20%	?	-7%
Cc1cccc(Cn2c(SCc3ccc(C(=O)NCc4ccccc4F)cc3)nc3ccncc32)c1	·	·	-10%	39%	-15%	-6%
Cc1ccc(N(C)C(=O)n2cnc3ccccc32)cc1	-1	-5%	-11%	21%	-3%	0%
COc1ccc(C(O)c2nccc3cc(OC)c(OC)cc23)cc1OC (configuration not stated)	-17	-7%	56µM*	8%	?	-2%
COc1ccc(NC(=O)CN(C)C(=O)CNC(=O)c2cccs2)cc1	-7	-8%	5%	15%	1%	-4%
Cn1cccc1/C=N/N1CCN(c2ccccn2)CC1	3	0%	50µM*	-58%	?	-5%
CC(=O)C1CCC2C3CCC4CC(=O)CCC4(C)C3C(C)(O)CC12C (configuration not stated)	0	-1%	·	27%[57 µM]	0%	·
NNc1nc2c(F)cc(F)cc2s1	-2	-2%	50µM*	-59%	79µM*	-1%
Oc1ccc(/C=N/N2CCN(Cc3ccccc3)CC2)cc1	0	-13%	-11%	2%	-26%	-4%
CN(C)c1cccc(C(=O)N(C)C2CCCN(Cc3ccccc3F)C2)c1 (configuration not stated)	6	-3%	-27%	17%	-18%	-9%
CC1CCc2[nH]c3ccc(C(=O)N(C)CC(=O)Nc4ccccc4C(F)(F)F)cc3c2C1 (configuration not stated)	9	-11%	50µM*	-28%	50µM*	-7%
COc1cccc(CNC(=O)c2cc3c(=O)oc4ccc(C)cc4c3s2)c1	·	·	-19%	40%	-8%	3%
c1ccc(CCn2nnc3ccccc32)cc1	-3	21µM*	30%	16%	-4%[11.4 µM]	-4%
O=C(O)/C=C/c1ccc(O)c(O)c1	?	-7%	?	13%	?	1%
O=C(CCCNC(=O)c1ccc(Cl)cc1)NCc1ccc(F)cc1	-5	27µM*	-21%	-14%[57 µM]	-11%	-9%
COc1cc(O)c(C(C)=O)c(OC)c1	-1	?	·	46%	-23%	-8%
CCc1csc(CNC(=O)C2CCC(=O)N(Cc3cccc(OC)c3)C2)n1 (configuration not stated)	3	-8%	·	·	·	·
Cc1ccc(-c2csc(N3CCN(c4cc5c(cc4Cl)nc(C)n5CCN4CCCCC4)CC3)n2)cc1	?	?	-38%[57.1 µM]	-24%	40µM*	-2%
O=C(NCCc1ccccc1)c1c[nH]c2ccccc2c1=O	-5	-4%	·	·	·	·
Cc1nn(-c2ccccc2)c(C)c1C(=O)OCc1ccc(C#N)cc1	2	-15%	10%	61%	32%	-2%
CC[n+]1ccc(C(=O)NCc2ccccc2)cc1	0	-1%	0%	25%	-5%	-13%
SMILES	PI5P4Ka inh	PLK1 PBD inh	BAZ2B inh	HP1b chromo inh	JMJD2A Tudor inh	GCN5L2 inh
Cc1cccc(N=N/C(=C\O)C(=O)c2cccs2)c1	-11	-16%	11µM*	?	25µM*	-10%
CCOCc1nnc(NC(=O)c2c(-c3ccccc3)noc2C)s1	-8	30µM*	-2%	-23%	-28%	-9%
CSC1=N/C(=C\c2ccc(C)o2)C(=O)S1	4	-13%	45µM*	-66%	?	-5%
Cc1ccc2c(c1)-c1c(ssc1=S)C(C)(C)N2C(=O)CSC1=NCCS1	·	-2%	8.9µM*	?	5µM*	1%
CC(Sc1n[nH]c(N)n1)C(=O)Nc1ccc(Cl)cn1 (configuration not stated)	6	-9%	-2%	26%	-5%	-3%
Oc1ccccc1C=NNC(=S)NN=Cc1ccccc1O	-23	0%	·	-16%[57 µM]	20µM*	·
O=C(NN=Cc1ccc(F)cc1)c1ccccc1NS(=O)(=O)c1cccs1	-9	-9%	·	25%	-18%	-1%
COCCCNC(=O)CSc1nc2cc(S(=O)(=O)N3CCCCC3)ccc2o1	0	-15%	5%	16%	-10%	-3%
Cn1c(-c2ccccc2)c(/C=N/NC(=O)c2ccc(O)cc2)c2ccccc21	-95*	2%	-28%	19%	-29%	-9%
CSc1ncc(CN2CCN(C3CCCCC3)C(CCO)C2)cn1 (configuration not stated)	2	-2%	-5%	25%	-9%	14µM*
CN(C)CCCOc1ccc(C(C)(C)c2ccccc2)cc1	1	-9%	50µM*	?	1.6µM*	0%
CCOC(=O)c1cccc(NC(=O)c2cc(CN3CCOCC3)on2)c1	·	·	-8%	25%	-7%	2%
Cc1ccc(C(=O)OCC(=O)Nc2ccc3c(c2)OCO3)cc1S(=O)(=O)N1CCOCC1	-18	-4%	-9%	2%	-13%	-3%
CSc1nsc(/C=C/Nc2ccc(Cl)cc2)c1C#N	-1	6%	?	11%	-29%	?
Cc1ccc(S(=O)(=O)Nc2ccccc2-c2ccccc2)cc1	·	2%	14%	50%	17%	-19%
CC1=C(C#N)C(c2ccoc2)C(C(=O)OCc2ccccc2)=C(N)S1 (configuration not stated)	-9	-14%	4%	21%	?	?
Cc1ccc(/C=N/N2CCN(Cc3ccccc3)CC2)cc1	11	2%	?	-16%	79µM*	-2%
O=C(CCCN1C(=O)/C(=C/c2ccccc2Cl)SC1=S)NCCCN1CCOCC1	6	-25%	?	-35%	?	-3%
